From PubChem BioAssay AID1159580 (chemical genetic matrix, 2015)
The whole screen tested about 5,500 compounds, of which about 2,000 (36%) were called active. Inconclusive results (about 18%) are left out. Cut-off read from the data, not from the text of the source: active = normalized growth mostly below about 0.91 (no sharp cut-off); inconclusive = no clear call, values can overlap the other calls; inactive = mostly above about 0.92. The list shows a part of the results.

Test: chemical genetic growth profiling, strain panel (AID 1159580);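 note: tested at 20 µM; growth read once vehicle control cultures reached saturation at 30 °C; 1 = growth at the plate median or of vehicle wells; lower values mean less growth of the strain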
Settings: S. cerevisiae deletion strains, growth OD

Measured: normalized growth

COc1ccc2c(c1)c(CC(=O)O)c(C)n2Cc1ccc(F)cc1
inactive: locus YAL040C, strain CLN3, active compounds read low 0.985 | locus YCL061C, strain MRC1 (second series), active compounds read low 1.01 | locus YDR363W, strain ESC2, active compounds read low 1 | locus YER002W, strain NOP16, active compounds read low 0.999 | locus YGR078C, strain PAC10, active compounds read low 1.01 | locus YMR307W, strain GAS1, active compounds read low 0.99 | locus YNL128W, strain TEP1, active compounds read low 0.993 | locus YNL175C, strain NOP13, active compounds read low 1 | locus YNL197C, strain WHI3, active compounds read low 0.991 | locus YNL224C, strain SQS1, active compounds read low 0.985 | locus YNL322C, strain KRE1, active compounds read low 1.01 | locus YOR083W, strain WHI5 (second series), active compounds read low 1.02 | locus YPL055C, strain LGE1, active compounds read low 1.01 | locus YPL241C, strain CIN2, active compounds read low 1.01
